# Screening results deposited in PubChem by National Center for Advancing Translational Sciences (NCATS).
# RECQ1 helicase: inhibitors of human RECQ1 DNA helicase; RECQ1 DNA unwinding, red fluorescence kinetic read; hit rate 0.54% among 240,000; P46063; AID 2549; Potency, µM (series often up to 57.3 µM), without a hit: at the top dose activity, negative = inhibition, most hits filed as inhibitors;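 also: plate controls were vehicle for no effect and no enzyme for full effect; nearly all actives have a fitted effect of over 30% in size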
#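 50 nM RECQ1T1 preincubated 15 min with compound in Tris pH 8.0 buffer with MgCl2, DTT, Tween-20 and 2.5 ug/ml poly(dI-dC); started with 200 nM TAMRA/BHQ-2 forked duplex and 2 mM ATP. Unwinding read as fluorescence (525/598 nm), two reads 2 h apart.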
# APEX1 inh: blocks human APE1 abasic DNA cleavage | AID 2517 | Potency, µM (highest dose often 65.8 µM), without a hit: at the highest dose activity change, negative = inhibition, usual class: inhibitors | recombinant APE1, TAMRA/BHQ-2 abasic DNA cleavage fluorescence | hit rate 0.35% among 350,000;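 also: plate controls were vehicle for no effect and reference inhibitor for full effect; nearly all actives have a fitted effect of over 55% in size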
# Target sequence (P27695 whole entry, looked up): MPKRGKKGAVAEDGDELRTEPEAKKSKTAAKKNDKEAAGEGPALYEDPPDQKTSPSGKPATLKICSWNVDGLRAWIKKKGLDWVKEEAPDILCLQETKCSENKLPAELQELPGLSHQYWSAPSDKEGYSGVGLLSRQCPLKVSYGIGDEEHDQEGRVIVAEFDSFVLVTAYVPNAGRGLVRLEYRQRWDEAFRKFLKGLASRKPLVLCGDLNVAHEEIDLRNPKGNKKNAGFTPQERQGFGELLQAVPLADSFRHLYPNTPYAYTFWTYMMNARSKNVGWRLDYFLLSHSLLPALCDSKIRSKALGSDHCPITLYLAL
#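 Readout is kinetic fluorescence (ex 525, em 598 nm) from cleavage of 50 nM TAMRA/BHQ-2 THF abasic duplex by 0.75 nM APE1, compound added 15 min beforehand at RT.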
# BLM inh: blocks DNA unwinding by human BLM helicase | P54132 | recombinant BLM DNA unwinding, fluorescence dequenching | Potency, µM (doses to about 56.1 µM), without a hit: at the highest dose activity change, negative = inhibition, usual class: inhibitors | hit rate 0.2% among 350,000 | AID 2528;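 also: plate controls were vehicle for no effect and no enzyme for full effect; nearly all actives have a fitted effect of over 35% in size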
# KDM4E inh: inhibitors of human JMJD2E histone demethylase | B2RXH2 | JMJD2E catalytic domain, FDH-coupled NADH fluorescence (FDH is formaldehyde dehydrogenase) | Potency, µM (top dose mostly 57.1 µM), without a hit: top-dose activity change, negative = inhibition, most hits filed as inhibitors | hit rate 1.6% among 230,000; active = well fitted inhibition curve with a large enough effect, not every such curve was filed as active; inconclusive = small, poorly fitted or top-dose-only effect, or another doubt; inactive = no such curve, though single readings can be large or run the other way;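 also: 0% = wells with enzyme and -100% = buffer wells without enzyme; nearly all actives have a fitted effect of over 50% in size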
# Target sequence (B2RXH2 1-337 limits assumed): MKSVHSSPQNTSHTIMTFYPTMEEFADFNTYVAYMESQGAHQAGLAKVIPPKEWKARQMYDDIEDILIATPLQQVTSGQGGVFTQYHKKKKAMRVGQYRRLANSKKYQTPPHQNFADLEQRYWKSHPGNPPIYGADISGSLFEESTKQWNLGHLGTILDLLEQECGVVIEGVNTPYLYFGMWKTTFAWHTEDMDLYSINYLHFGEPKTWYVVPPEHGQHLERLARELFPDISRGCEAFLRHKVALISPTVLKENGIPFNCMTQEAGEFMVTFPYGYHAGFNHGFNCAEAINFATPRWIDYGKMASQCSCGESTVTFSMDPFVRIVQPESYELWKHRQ
# KAT2A inh: inhibitors of human GCN5L2 histone acetyltransferase. hit rate 0.21% among 390,000. Potency, µM (highest dose often 58.9 µM), inactives show at the highest dose activity change, negative = inhibition, actives largely listed as inhibitors. Q92830. GCN5L2 HAT assay, ThioGlo1 CoA-SH fluorescence
#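 GCN5L2 (20 nM) in 50mM HEPES pH 7.5, 0.1mM EDTA, 0.01% Tween-20 preincubated 15 min with compounds at room temperature. Reaction started with H3(1-25) 75uM, acetyl-CoA 70uM, ThioGlo1 50uM; CoA-thiol fluorescence (Ex340/Em540) read at 0 and 20 min.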
# TDP1 inh: inhibitors of human tyrosyl-DNA phosphodiesterase TDP1 | recombinant TDP1, AlphaScreen DNA substrate cleavage | Potency, µM (series often up to 130 µM), inactives show at the highest dose activity change, negative = inhibition, most hits filed as inhibitors | hit rate 0.28% among 350,000 | AID 485290; also: nearly all actives have a fitted effect of over 40% in size
#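 Here, a 5' biotin and 3' phosphotyrosine-FITC DNA oligonucleotide reports Tdp1 activity: intact substrate bridges AlphaScreen beads, while cleavage leaves a 3' phosphate and drops signal. All incubations at room temperature.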
# Numbers without * were called inactive; i = inactive; ? = inconclusive; . = no result given; ! = a repeat was not active; [ ] = dose if it differs, or a comment. The entries come from a sample that favours hits as a whole. Unless noted, calls follow the shape of the dose curve; as a rule, active = well fitted curve in the direction sought with a large enough effect; inconclusive = small, poorly fitted or top-dose-only effect, or another doubt; inactive = no such curve, though single readings can be large; an effect the other way counts as inactive or inconclusive. Unless noted, % is scaled to controls: 0 for no effect and ±100 for the full control effect; potency is read from the fitted curve at half-maximal effect.
SMILES,RECQ1 helicase,APEX1 inh,BLM inh,KDM4E inh,KAT2A inh,TDP1 inh
CCc1ccc(C(=O)c2cn(CC(=O)Nc3ccc(OC)cc3)c3cc4c(cc3c2=O)OCO4)cc1,.,.,-11%,.,2%,-1%
COc1cccc(-c2nnc3n2N=C(c2c(OC)cccc2OC)CS3)c1,6%,1%,3%,.,.,12%
Cc1ccc(S(=O)(=O)/C=C\C#N)cc1,-2%,0%,-2%,-27%,28µM*,17%
N#C/C(=C\c1cccnc1)C(=O)Nc1ccccc1,-3%,-2%,-8%,?,0%,5%
COc1ccc(-c2cc(=O)oc3c(O)c(O)ccc23)cc1,.,13%,10µM*,.,-2%,.
NNc1nncc2ccccc12,-7%,-2%,4%,20µM*,-6%,-4%[56.1 µM]
COc1ccc(OC)c(S(=O)(=O)NCCc2sc(-c3cccnc3)nc2C)c1,.,.,1%,.,-14%,3%
Cc1ccc(-c2nc3c(c(=O)[nH]c(=O)n3Cc3ccccc3)n2Cc2ccccc2)o1,-16%,-1%,-5%,6%,-20%,5%
O=[N+]([O-])c1ccc(/C=N/N=C/c2ccc([N+](=O)[O-])o2)o1,-8%,?,-8%,14µM*,-8%,.
CC1=NN(c2ccccc2)C(=O)C1N=Nc1ccc(N)cc1 (stereo unspecified),-14%,11%,-6%,14µM*,-17%,13%
O=C(Cn1cc(C(F)(F)F)ccc1=O)N/N=C/c1ccc(F)cc1,-3%,-3%,-1%,-7%,-4%,-8%
O=S1(=O)N=C(Oc2ccccc2Cl)c2ccccc21,.,.,.,.,.,0%
CC(=O)Nc1ccc(C(=O)OCC(=O)N2CCN(C(=O)c3ccco3)CC2)cc1,.,52%,.,.,-2%,-2%[56.1 µM]
CC(C)(C)C(=O)Nc1ccc(C(=O)Nc2cccc(Oc3ccc(C(=O)O)c(C(=O)O)c3)c2)cc1,.,?,-6%,.,-14%,35µM*
O=C1/C(=C/c2cccc(O)c2)SC(=S)N1CC1CCCO1 (stereo unspecified),5%,-1%,-3%,-2%,-3%,7%
Cc1ccc(-n2nc3c(N4CCC(C(=O)NCCC(C)C)CC4)nnc(C)c3c2C)cc1,.,.,-3%,.,-5%,6%
O=C(N/N=C/c1ccccc1F)c1cc2c(ccc3ccccc32)o1,.,9%,-14%,.,-10%,8.9µM*
Cc1cc2c(cc1Cl)C(c1ccccc1C)CC(=O)O2 (stereo unspecified),-18%[81.1 µM],-4%,-17%[75.6 µM],.,-22%[88.6 µM],-4%
O=C(Cc1cc(=O)[nH][nH]1)N/N=C/c1cccc(Cl)c1Cl,0%,-9%,-1%,4µM*!,-3%,8%
Cc1nnc(SCC(=O)NCc2ccco2)[nH]c1=O,-18%,25µM*,10%,?,?,.
COc1ccc(/C=N/NC(=O)c2cnccn2)c(OC)c1OC,i,-1%,2%,-2%,-16%,-1%
Cc1nnc(NC(=O)CSCc2cc(=O)c3ccccc3[nH]2)s1,.,-39%,-14%,.,-5%,40µM*
Cc1nnc(NC(=O)CSC2=NN3CCCC(=O)N=C3S2)s1,-1%,-21%,-11%,-1%,-3%,-7%
O=C1N[C@@H](Cc2ccccc2)C(=O)N2CCCC12 (stereo partly specified),-11%[126 µM],8%,4%[120 µM],.,1%,0%[56.1 µM]
CCCN(S(=O)(=O)c1ccccc1F)S(=O)(=O)c1ccccc1Br,.,54%,-8%,.,-6%,89µM*
SMILES,RECQ1 helicase,APEX1 inh,BLM inh,KDM4E inh,KAT2A inh,TDP1 inh
COC(=O)c1ccccc1-c1c2ccc(=N)cc-2oc2cc(N)ccc12,.,27µM*,.,.,?,8%
CCOc1ccc(S(=O)(=O)N(C(=O)c2ccco2)c2cc3sc(=O)oc3c3ccccc23)cc1,-5%,0%,-11%,16µM*,?,11%
O=C1CCCN2N=C(SCC(=O)Nc3nccs3)SC2=N1,-1%,-8%,-17%,6%,2%,45µM*
COc1cc(F)c(S(=O)(=O)N2CCN(S(=O)(=O)c3ccco3)CC2)c(F)c1,.,.,.,.,.,-16%
O=S(=O)(c1ccc(F)cc1)N1CCN(c2nc(-c3ccc(F)cc3)nc3cc(Cl)ccc23)CC1,.,.,.,.,.,0%
O=C(O)c1ccc(-n2cccc2/C=N\NC(=O)c2cc3cc(Br)ccc3o2)cc1,?,3.5µM*,-6%,?,?,1.1µM*
CC(CC(=O)O)Nc1ccccc1O (stereo unspecified),i,?,-3%,20µM*,3%,.
COc1ccc(CCn2c(=S)[nH]c(=O)c3nccnc32)cc1OC,.,.,.,.,.,0%
COc1ccccc1NC(=O)Cc1noc(CSc2cccc[n+]2[O-])n1,i,1%,-3%,-1%,-4%,2%
O=C(c1cc2ncc(Br)cn2n1)N1CCN(C(=O)c2ccco2)CC1,-3%,-2%,-18%,-2%,-15%,22µM*
Cc1ccc(-n2cccc2/C=C2/C(=N)N3C(=NC2=O)SN=C3S(C)(=O)=O)cc1Cl,-10%,17%,28µM*,22µM*,-18%,2%
Cc1cc(C(=O)N/N=C/c2cc([N+](=O)[O-])ccc2O)c2ccccc2n1,-4%,15%,4%,28µM*,-5%,11%
O=C(CNC(=O)C1CCCC1)OC(C(=O)Nc1cc(C(F)(F)F)ccc1Cl)c1ccccc1 (stereo unspecified),.,.,.,.,.,1%
C[C@]12C=CC(=O)N[C@@H]1CC[C@@H]1C2CC[C@]2(C)C(C(=O)Nc3cc(C(F)(F)F)ccc3C(F)(F)F)CC[C@@H]12 (stereo partly specified),.,.,4%,.,12%,-2%
CCOc1ccc(OCCC(=O)OCC(=O)N2CCN(S(=O)(=O)c3ccc(Cl)cc3)CC2)cc1,.,?,-11%,.,-5%,25µM*
O=C(NCCCN1CCOCC1)C(=O)N/N=C/c1ccccc1Cl,-1%,-5%,-2%,1%,-4%,.
CN=c1scc(-c2ccc(F)cc2)n1/N=C/c1ccc(O)c(O)c1,?,?,-16%,28µM*,-16%,11%
CC(C)N1CCC(N2CCN(CCCn3cccn3)CC2CCO)CC1 (stereo unspecified),-4%,3%,-2%,-11%,4%,-4%
CCC(C(=O)Nc1cc(OC)ccc1OC)n1c(C)c2cnn(-c3ccccc3)c(=O)c2c1C (stereo unspecified),.,.,-2%,.,-10%,8%
Oc1ccc(CNc2cccc(F)c2F)c2cccnc12,.,35%,.,.,-2%,.
Cc1noc(C)c1-c1nc(NCc2ccccc2)c2ccccc2n1,-2%,-4%,2%,.,25µM*,.
